Measured values reported in PubChem BioAssay AID504467 (National Center for Advancing Translational Sciences (NCATS), 2011).
The whole screen tested about 330,000 compounds, of which about 7,700 (2.3%) were called active. Roughly 26% stayed inconclusive and do not appear here. Many of the other results were omitted from the sample, so actives are more common in it than they were. A number with no mark means an inactive call. The call rests on the fitted dose curve; in most records, active means well fitted inhibition curve with a large enough effect; inconclusive means small, poorly fitted or top-dose-only effect, or effect the other way; inactive means flat fitted curve, though single readings scatter.

assay: qHTS screen for small molecules that inhibit ELG1-dependent DNA repair in human embryonic kidney (HEK293T) cells expressing luciferase-tagged ELG1; settings: HEK293T ELG1-luciferase reporter, luminescence, 16 h, DNA damage induced by 5-fluorouridine; series mostly up to 46.1 µM; activity change, negative = inhibition: at the top concentration; further: nearly all actives have a fitted effect of over 55% in size
Method in brief: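 In this reporter screen, reduction of luminescence relative to DMSO vehicle indicated activity. Compounds and 5-fluorouridine were added together to 2,000 cells per well, incubated for 16 hr at 37 °C, then developed with ONE-Glo.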
On the % scale 0 is the no-effect control and ±100 the full control effect; potency means the concentration at half of the fitted maximal effect.

SMILES | activity change, negative = inhibition [%] | Potency
CCc1ccc(NC(=O)CN2C(=O)COc3ccc(S(=O)(=O)N4CCCC4)cc32)cc1 | 1.71 | 
CC(Oc1ccc(Br)cc1)C(=O)NCC(c1ccco1)N1CCCCC1 (stereo not drawn) | -0.374 | 
O=[N+]([O-])c1cc(Cl)cc(/C=N/NC(=S)Nc2cc(S(=O)(=O)N3CCOCC3)ccc2Cl)c1O |  | 20.6 µM (active)
Cc1oc2c(c1C(=O)N1CCOCC1)C(=O)c1ccccc1C2=O |  | 4.61 µM (active)
Cn1c(=O)c2sccc2n(Cc2ccc(Br)cc2)c1=O | 16.2 | 
O=C(c1ccccc1)c1ccc(C(=O)N2CCN(c3ccccc3)CC2)cc1 | -3.04 | 
Cc1ccc(F)cc1NC(=O)N1CCCN(c2ccc(C(F)(F)F)cn2)CC1 |  | 5.17 µM (active)
CC(C)N(C(=O)CN1CCN(S(=O)(=O)c2ccc(Br)s2)CC1)C(C)C | -6.18 | 
NS(=O)(=O)c1ccc(NC(=O)COC(=O)c2c3c(nc4ccccc24)/C(=C\c2ccc4c(c2)OCO4)CCC3)cc1 |  | 20.6 µM (active)
COc1cc(OC)nc(S(C)(=O)=O)n1 | -6.22 | 
COc1ccc(OC)c(S(=O)(=O)Nc2c(C)nn(C)c2C)c1 | -6.93 | 
Cc1ccc(NC(=O)CN(C)C(=O)c2cccc(S(=O)(=O)N3CCCC3)c2)cc1 | 7.43 | 
O=C(CN1CCCCCC1)N1c2ccccc2Sc2ccc(C(F)(F)F)cc21 | -11.8 | 
Cc1ccccc1NC(=O)Cc1nnc(SCC(=O)N2CCN(c3ccccc3)CC2)n1C | 3.86 | 
Cc1cc(C)c2nc(N(CCN(C)C)C(=O)/C=C/c3cccs3)sc2c1 | -3.07 | 
Cc1ccccc1CSCCNC(=O)c1ccc(Cl)c(S(=O)(=O)N2CCOCC2)c1 |  | 18.4 µM (active)
CCN(CC)C(=O)[C@H]1C[C@H](CC(=O)NCC23CC4CC(CC(C4)C2)C3)C(=O)N2CCc3c([nH]c4cc(CCC(=O)N(C)C)ccc34)[C@]12C | -9.18 | 
Cc1ccc2[nH]c(=O)c(CN(CCCN(C)C)C(=O)Nc3cccc(Cl)c3)cc2c1 | 0 | 
N#CC1=C(SCc2ccccc2)NC(=O)C(C#N)C12CCCC2 (stereo not drawn) |  | 14.6 µM (active)
CN=C(Nc1cccc(S(=O)(=O)N2CCOCC2)c1)c1ccccc1 | 11.8 | 
O=C(Nc1ccc(N2CCN(C(=O)c3ccccc3)CC2)c(Cl)c1)c1cccnc1 |  | 8.2 µM (active)
Cc1ccc(C(=O)CN2C(=O)NC3(CCc4ccccc43)C2=O)c(C)c1 (stereo not drawn) | 17.4 | 
COc1cc(C2CC(=O)c3cnc(NC(C)=O)nc3C2)cc(OC)c1OC (stereo not drawn) | 12.5 | 
COc1ccc(Br)cc1CN(C)C(=O)C1CC(=O)N(C2CCCC2)C1 (stereo not drawn) | -4.6 | 
Cc1ccc(S(=O)(=O)NCC2CCC(C(=O)N3CCOCC3)CC2)cc1 (stereo not drawn) | 12.9 | 
CCN(c1ccccc1)S(=O)(=O)c1cccc(C(=O)O)c1 | 0.0915 | 

SMILES | activity change, negative = inhibition [%] | Potency
COc1ccc(CN2C3CCCC2CC(NC(=O)c2cccc(F)c2)C3)cc1 (stereo not drawn) | 7.95 | 
O=C(NC(=S)Nc1ccc(S(=O)(=O)N2CCOCC2)cc1)c1ccccc1[N+](=O)[O-] | 5.03 | 
COc1ccc(CCNc2ncnc3nc[nH]c23)cc1OC |  | 14.6 µM (active)
CCCOC(=O)c1[nH]c2c(c1C)C(=O)CC(c1cc(OC)c(OC)c(OC)c1)C2 (stereo not drawn) |  | 5.17 µM (active)
C=CCn1c(SCC(=O)Nc2nc3ccccc3s2)nnc1-c1ccccc1O | -15.9 | 
O=C(c1ccc(S(=O)(=O)N2CCCC2)cc1)N1CCN(c2ccccc2F)CC1 | 13.3 | 
CN(CC(=O)Nc1c(Cl)cccc1Cl)C(=O)CC1OC(=O)c2ccccc21 (stereo not drawn) | 10.4 | 
Cc1cc(-c2ccccc2)n2nc(C)c(-c3ccccc3)c2n1 | 29.7 | 
COc1ccc2oc(C)c(NC(C)=O)c2c1 | 0.987 | 
COC(=O)[C@]1(S(=O)(=O)c2ccccc2)C[C@@H]2ON=C(c3ccc(OC)cc3)[C@@H]2C1 | 3.37 | 
CCN(CC(=O)Nc1ccc(C)c(S(=O)(=O)N(C)C)c1)Cc1ccccc1 | -0.255 | 
O=C(COc1ccc(S(=O)(=O)N2CCCCC2)cc1)NCc1ccccn1 | -4.87 | 
Cc1nnc(N/N=C/C2CC=CCC2)[nH]c1=O (stereo not drawn) | 8.5 | 
O=C(NC(=S)Nc1ccccc1N1CCCCC1)c1ccc(F)cc1 | 3.01 | 
Cc1ccc([C@@H]2CC=C(C(=O)O)[C@H](c3cccc(Cl)c3)N2S(=O)(=O)c2ccc(C)cc2)cc1 | 10.9 | 
NC(=O)c1sc2nc3c(c(-c4ccccc4)c2c1N)CCC3 |  | 4.11 µM (active)
O=S1(=O)CCOC[C@H](CC2CCCCC2)N1Cc1ccc(F)cc1 | 8.78 | 
COc1ccccc1N1CCN(C(=O)C2Cc3ccccc3CN2C(=O)c2ccco2)CC1 (stereo not drawn) | 8.8 | 
CCCCn1c(SCC(=O)NCCc2ccc(OC)c(OC)c2)nc2c1c(=O)n(C)c(=O)n2C | 1.48 | 
O=C1OC[C@@H]2CCCN2C(=O)[C@H](CC(=O)N(CCO)Cc2ccccc2)C/C=C\CC[C@@H]1Cc1ccc(F)cc1 | 7.5 | 
CN(C)CCCN(C(=O)COc1ccccc1)c1nc2c(Cl)cccc2s1 | 9.83 | 
O=C(c1ccccc1)c1ccc(OCC(O)CN2CCCC2)cc1 (stereo not drawn) | -15 | 
O=C(Nc1nnc(-c2ccco2)o1)c1ccc(S(=O)(=O)N2CCOCC2)cc1 | -19.6 | 
CC(=O)Nc1cccc(Nc2nc(-c3cccs3)nc3ccccc23)c1 |  | 16.4 µM (active)
O=S(=O)(c1ccc(Cl)cc1)c1nc(-c2ccco2)oc1N1CCCCC1 | -29 | 
CCC(=O)Nc1ccc(S(=O)(=O)NCC2CCCO2)cc1 (stereo not drawn) | -9.4 | 

SMILES | activity change, negative = inhibition [%] | Potency
CCc1cc2c(NC3CCCC3)ncnc2s1 | 4.18 | 
Cc1ccc(C(=O)O)cc1NC(=O)c1ccc(Cn2nc(C)c(Cl)c2C)o1 | 4.59 | 
OC(CN=c1sc2ccccc2n1CC(O)COc1ccccc1)COc1ccccc1 (stereo not drawn) |  | 20.6 µM (active)
Cc1ccc(C(=O)OCC(=O)N2CCCCCC2)cc1S(=O)(=O)N1CCOCC1 | 6.02 | 
CC(C)(C)c1ccc(C(=O)NCCC(=O)NCc2ccco2)cc1 |  | 5.8 µM (active)
CC(OC(=O)CCCc1c[nH]c2ccccc12)C(=O)Nc1ccc(S(N)(=O)=O)cc1 (stereo not drawn) | 3.33 | 
CCC(C)NC(=O)c1ccc(NC(=O)CC2SC(N3CCCCC3)=NC2=O)cc1 (stereo not drawn) | 12.6 | 
CC(Oc1ccccc1)C(=O)Nc1oc(-c2ccco2)c(-c2ccco2)c1C#N (stereo not drawn) | -0.938 | 
O=S(=O)(Nc1cc(Cl)ccc1N1CCOCC1)c1ccccc1Cl | -7.01 | 
CCN(C(=O)CSc1nc2ccccc2n1CC)C1CCS(=O)(=O)C1 (stereo not drawn) | 5.4 | 
CCCCn1nc(C(=O)OCC(=O)Nc2sccc2C(N)=O)c2ccccc2c1=O | 10.7 | 
CC[C@]12c3[nH]c4cc(CCC(=O)N(C)C)ccc4c3CCN1C(=O)[C@@H](CC(=O)NCCCn1ccnc1)C[C@@H]2C(=O)N1CCN(C(=O)C2CC2)CC1 | 20.4 | 
O=S(=O)(NCC1CN(S(=O)(=O)c2ccc3c(c2)OCCO3)C1)c1c(F)cccc1F | 19.5 | 
CC(Cc1ccccc1)C(=O)N(C)Cc1ccccc1 (stereo not drawn) | -7.66 | 
Cc1noc(C)c1C(=O)N1CCOCC1 | 9.19 | 
CCOC(=O)N1CCN(C(=O)c2cn(C)c3ccc(S(=O)(=O)N(CC)CC)cc3c2=O)CC1 | 0.556 | 
COc1ccc(NS(=O)(=O)c2ccc(C)c(C(=O)N(C)Cc3ccc(OC)cc3OC)c2)cc1 | -22.6 | 
N#Cc1c(NC(=O)CCCN2C(=O)c3ccccc3C2=O)oc(-c2ccccc2)c1-c1ccccc1 |  | 7.94 µM (active)
Cc1ccc(NC(=O)c2ccc(S(=O)(=O)NCC3CCCO3)cc2)cc1C (stereo not drawn) | -12.5 | 
CCOc1ccc(N(CC)S(=O)(=O)c2cccc3nsnc23)cc1 | -15.1 | 
CCS(=O)(=O)NCCc1ccc(OC)c(OC)c1 | -10.4 | 
C=CCn1c(SCc2c(C(=O)OC)sc(N)c2C(=O)OC)nnc1-c1ccc(Cl)cc1 |  | 23.1 µM (active)
COC(=O)c1noc(C)c1-c1ccnn1C(=O)c1ccc(Cl)cc1 | 3.21 | 
Cc1sc2ncnc(N3CCC(C(=O)Nc4ccc(F)cc4Cl)CC3)c2c1C |  | 20.6 µM (active)
CC(C)CCn1c(=O)c2c(nc3n2CCCN3Cc2ccccc2)n(C)c1=O | -15.5 | 
Cc1onc(-c2c(F)cccc2Cl)c1C(=O)OCC(=O)N1C(C)CCCC1C (stereo not drawn) | -14.7 | 

SMILES | activity change, negative = inhibition [%] | Potency
CCn1nc(C)c(NC(=O)/C=C/c2ccc(OC)c(COc3ccc(Br)cc3)c2)c1C |  | 6.51 µM (active)
CC(C)(C)c1ccc(SCCc2ccncc2)cc1 | 12.8 | 
CCOc1ccc(C(=O)CCC(=O)Nc2ccncc2)cc1 | -1.92 | 
O=C(NCC(F)(F)F)Nc1nnc(C(F)(F)F)s1 |  | 18.4 µM (active)
Cc1ccc(NC(=O)CN(C)C(=O)c2ccc(Cl)c(S(=O)(=O)NCc3ccco3)c2)cc1 | -3.5 | 
CCOc1ccc(NC(=O)COc2ccc(C(=O)N3CCC(C(N)=O)CC3)cc2OC)cc1 | 0.553 | 
Cc1noc(C)c1C(=O)NCC1COc2ccccc2O1 (stereo not drawn) | 0.0743 | 
CC1=C[C@H]2Cc3cc(C)cc(C)c3S(=O)(=O)[C@@H]2C=C1 |  | 16.4 µM (active)
c1ccc(-c2cc3c(NCC4COc5ccccc5O4)ncnc3s2)cc1 (stereo not drawn) |  | 20.6 µM (active)
CN(C)c1ccc(Nc2c3c4c(cccc4n(C)c2=O)C(=O)c2ccccc2-3)cc1 |  | 7.31 µM (active)
COc1cc(C(=O)NCc2nnc(SCC(=O)c3ccc(Cl)cc3)o2)cc(OC)c1OC | 7.16 | 
CC1CCc2[nH]c3ccc(C(=O)N(C)CC(=O)Nc4cccc(F)c4)cc3c2C1 (stereo not drawn) | -15.3 | 
O=C(CCl)NNc1nc(-c2ccccc2)c2cc(Cl)ccc2n1 | 4.46 | 
COc1ccc(CCNc2nc3ccc(C)cc3n3cnnc23)cc1OC | -17.1 | 
O=C(CN1CCc2ccccc21)NC(c1ccccc1)c1ccccc1 | -0.985 | 
Fc1ccc(/C=N/n2c(COc3ccccc3)n[nH]c2=S)cc1 | -4.36 | 
COc1ccc(C2=Nn3c(nnc3-c3ccccc3OC)SC2)cc1OC1CCCC1 |  | 20.6 µM (active)
COc1cccc(CNC(=O)CCC2CCCN(C(=O)c3ccc(F)c(Cl)c3)C2)c1 (stereo not drawn) | -27.6 | 
CCOc1cccc(NC(=O)CC#N)c1 | -2.32 | 
CC(C)CC(O)C1CCN(C(=O)CCc2nnc(-c3ccc4c(c3)OCO4)o2)CC1 (stereo not drawn) | -2.7 | 
COCCCNC(=O)CC1C[C@H](C(=O)N2CCCCC2)[C@@]2(CCc3ccccc3)c3[nH]c4ccccc4c3CCN2C1=O (stereo partly drawn) | 7.79 | 
CC(=O)Nc1ccc(N2CCOCC2)c(C(=O)Nc2cccc(C)c2)c1 | 0.105 | 
Cc1ccc(C)c(-c2nnc(NC(=O)CS(=O)(=O)c3ccccc3)o2)c1 | -2.86 | 
CCc1cc2c(NC(Cc3ccccc3)C(=O)O)ncnc2s1 (stereo not drawn) | 2.07 | 
Cc1[nH]c(=O)c(C(=O)/C=C/c2ccccc2)c2c1CCCC2 |  | 8.2 µM (active)
